Our source for the inhibition values is ChEMBL document CHEMBL3433997, “St. Jude Leishmania screening dataset” (2016).

In general, inhibition refers to the relative decrease from the control value, in per cent.

Common to all, as to type: functional
For assay [1], the target named is Solute carrier family 2, facilitated glucose transporter member 1 (Homo sapiens) (UniProt P11166). Briefly: ST_JUDE_LEISH: Cytotoxicity at 2uM final concentration against transgenic Leishmania Mexicana promastigotes LmGLUT1 that are glucose transport deficient and complemented with the human glucose transporter GLUT1. Activity is measured by DNA content using SYBR green in vitro.
Solute carrier family 2, facilitated glucose transporter member 1 (Homo sapiens), sequence (P11166 whole entry): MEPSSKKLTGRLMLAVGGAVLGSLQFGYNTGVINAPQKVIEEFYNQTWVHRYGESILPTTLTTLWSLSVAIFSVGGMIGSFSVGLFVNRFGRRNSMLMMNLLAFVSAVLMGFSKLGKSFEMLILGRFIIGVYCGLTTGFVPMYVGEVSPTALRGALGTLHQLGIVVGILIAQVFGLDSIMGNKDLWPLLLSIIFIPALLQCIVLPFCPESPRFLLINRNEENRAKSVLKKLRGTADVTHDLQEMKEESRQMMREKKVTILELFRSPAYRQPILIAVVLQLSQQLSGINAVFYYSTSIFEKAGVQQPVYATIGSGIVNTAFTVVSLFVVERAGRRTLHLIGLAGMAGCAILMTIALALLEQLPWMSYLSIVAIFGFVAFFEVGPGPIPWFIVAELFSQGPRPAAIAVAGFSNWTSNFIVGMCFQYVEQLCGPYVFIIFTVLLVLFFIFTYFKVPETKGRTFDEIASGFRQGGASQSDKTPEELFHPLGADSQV

Assay [2] addresses Hexose transporter 1 (Plasmodium falciparum) (UniProt O97467). Briefly: ST_JUDE_LEISH: Cytotoxicity at 2uM final concentration against transgenic Leishmania Mexicana promastigotes LmPfHT that are glucose transport deficient and complemented with the Plasmodium falciparum hexose transporter. Activity is measured by DNA content using SYBR green in vitro.
Assay [3] addresses Glucose transporter (Leishmania mexicana) (UniProt O61059). The experiment in a line: ST_JUDE_LEISH: Cytotoxicity at 2uM final concentration against transgenic Leishmania Mexicana promastigotes LmGT2 that are glucose transport deficient and complemented with the L. Mexicana glucose transporter 2. Activity is measured by DNA content using SYBR green in vitro.

Turning to `O=C(O)CCSSc1cccc[n+]1[O-]`, the inhibition in assay [1] amounted to 29.9%; in assay [2], 48.3%; in assay [3] it was 3.25%.
`O=C(CNC1CCCCC1)Nc1cccc(C(=O)Nc2cccc(C(F)(F)F)c2)c1`: the results for the inhibition in assay [1], in assay [2] and in assay [3] were -1.07%, -0.66% and -1.14%, respectively.
As for `FC(F)(F)c1ccc2c(NCCCNc3ccnc4cc(C(F)(F)F)ccc34)ccnc2c1`, the inhibition in assay [1] is -2.25%; in assay [2], 3.22%; in assay [3], -4.41%.
As to `Cc1cccc2nc(-c3ccc(-c4ccc(CN5CCN(CC6CCCN(C)C6)CC5)cc4)cc3)[nH]c12` (stereo not drawn), the inhibition in assay [1] amounted to 8.82%; in assay [2] it was 10.8%; in assay [3], 6.25%.
The corresponding values for `c1ccc2[nH]c(Nc3ccc(Nc4nc5ccccc5[nH]4)cc3)nc2c1` are 0.45%, 0.37% and 0.51%.
Regarding `CCCCc1cc(NCC)nc(Nc2cccc(OC)c2)n1`, the inhibition in assay [1] worked out at 38.6%; in assay [2], 27%; in assay [3] it was 19.1%.
Take `Cc1cnc(Nc2ccccc2)nc1N[C@@H](CCCN)C(=O)Nc1ccccc1`: the inhibition was -1.01% in assay [1], -0.2% in assay [2] and -0.3% in assay [3].
The corresponding values for `Cc1cccc(CNc2ncc(C)c(NCCC(=O)Nc3ccccc3)n2)c1` are 15.3%, 12.7% and 6.61%.
Take `Fc1ccc2[nH]c(-c3ccc(-c4ccc(CN5CCN(CCN6CCOCC6)CC5)cc4)s3)nc2c1`: the inhibition in assay [1] was found to be 6.46%; in assay [2], 2.96%; in assay [3] it was 1.83%.
For `COc1ccc(Nc2ncc(OC)c(Nc3ccccc3C(N)=O)n2)cc1N1CCN(C)CC1`, in that order: 17.6%, 21.9% and 7.83%.
In the case of `CC(C)CN1CCCN(Cc2cccc(NC(=O)c3cc4ccccc4s3)c2)CC1`, the inhibition is -0.04% in assay [1], -0.28% in assay [2] and -5.16% in assay [3].
For `N#Cc1ccc2c(c1)CN(C1CCC(NC(=O)c3cc(-c4ccc(Cl)cc4)cs3)CC1)CCC2` (stereo not drawn), in that order: 3.29%, 0.21% and 1.7%.
In the case of `FC(F)(F)c1ccc2[nH]c(-c3cccc(-c4ccc(CNCCN5CCNCC5)cc4)c3)nc2c1`, the inhibition in assay [1] worked out at 2.75%; in assay [2], 2.47%; in assay [3], 1.97%.
For `O=C(CNc1ccc(Cl)c(S(=O)(=O)N2CCCC2)c1)Nc1ccc(Br)cc1F`, in that order: -2.34%, 1.47% and 1.03%.
For `Cc1cccc2nc(-c3ccc(-c4ccc(CNCc5cccc(N)c5)cc4)s3)[nH]c12`, in that order: 4.29%, 1.98% and 2.76%.
For `Cc1nc(-c2ccc(-c3ccc(C(=O)Nc4ccc(C(C)C)c(OCCN(C)C)c4)cc3)c(C)c2)no1`, in that order: 4.64%, 2.76% and 2.51%.
With `c1ccc2c(c1)ncc1c3ccccc3[nH]c21`, the inhibition in assay [1] is 7.76%; in assay [2], 7.76%; in assay [3], 4.67%.
For the compound `O=C(Nc1ccc(C(=O)N2CCN(CCN3CCN(c4cccc(C(F)(F)F)c4)CC3)CC2)cc1)c1cc(Cl)cc(Cl)c1`, the inhibition in assay [1] is 3.84%; in assay [2] it was 0.79%; in assay [3] it was 2.52%.
The corresponding values for `CC(C)n1ncc2c(C(=O)N3CCCc4ccccc43)cc(-c3ccccc3)nc21` are 4.46%, 2.95% and 3.97%.
For `Cc1cc(C(=O)NCc2ccc(-c3c(C)noc3C)cc2)n(-c2ccccc2)n1`, in that order: 4.79%, 4.63% and 3.34%.
The corresponding values for `O=C(c1ccc(-c2ccc(-c3nc4cc(C(F)(F)F)ccc4[nH]3)s2)cc1)N1CCN(CCc2ccccc2)CC1` are 5.29%, 3.93% and 4.62%.
For the compound `O=C(Nc1ccc(-c2nc3ccccc3[nH]2)cc1)c1ccc([N+](=O)[O-])s1`, the inhibition in assay [1] was 5.3%; in assay [2], 7.89%; in assay [3] it was 3.02%.
The corresponding values for `CS(=O)(=O)Nc1ccc(-c2ccc3ccnc(N)c3c2)cc1` are 7.57%, 7.12% and 6.67%.
With `CN1CCN(c2ccc(-c3cccc(NC(=O)c4ccc5ccccc5c4)c3)nn2)CC1`, the inhibition in assay [1] was determined as 14%; in assay [2], 10.9%; in assay [3] it was 7.19%.
As to `COc1ccc(NC(=O)Nc2cccc(-c3ccc(-c4nc5cccc(C)c5[nH]4)s3)c2)cc1`, the values for the inhibition in assay [1], in assay [2] and in assay [3] were 6.52%, 5.29% and 3.22%, respectively.
The corresponding values for `Cc1cc(CN2C(=O)C(c3ccccc3)(c3ccccc3)N=C2N)c(C(F)(F)F)o1` are 6.61%, 9.85% and 6.9%.
`CN(C)CCCOc1ccc(CCNCc2cccc(Oc3ccc(Cl)cc3)c2)cc1`: the inhibition in assay [1] came to 14%; in assay [2], 16.4%; in assay [3], 13.7%.
For `O=C(Nc1ccc(Cl)cc1)N1CCN(C2CCCCC2)CC1`, in that order: 4.49%, 2.78% and 3.2%.
For the compound `COc1ccc(S(=O)(=O)NC2CCN(CCNC(=O)Nc3cc(C)nc4ccccc34)C2)cc1` (stereo not drawn), the inhibition was -0.6% in assay [1], -0.21% in assay [2] and -0.75% in assay [3].
For `Cc1cccc(C(=O)NC(NC(=S)Nc2cc(Cl)ccc2Cl)C(Cl)(Cl)Cl)c1` (stereo not drawn), the inhibition in assay [1] is -0.37%; in assay [2], -1.9%; in assay [3], -2.85%.
In the case of `O=C(/C=C/c1ccc(Cl)cc1)NCCCCCN1CCCC(C(=O)Nc2ccc(Cl)c(Cl)c2)C1` (stereo not drawn), the inhibition in assay [1] was found to be 0.22%; in assay [2], 1.61%; in assay [3], 1.59%.
Turning to `COc1cncc(/C=C/c2cncc(C(=O)NCCc3ccc(Cl)cc3Cl)c2)c1`, the figures for the inhibition in assay [1], in assay [2] and in assay [3] were 4.53%, 5.13% and 3.94%, respectively.
The corresponding values for `COc1cccc(OC)c1-c1ccccc1NC(=O)N1CCCc2cc(C)ccc21` are 2.46%, 2.69% and 2.07%.
Turning to `NC(=O)Nc1ccc2c(Nc3ccc(OCc4ccccc4)cc3)ncnc2c1`, the inhibition in assay [1] was -1.45%; in assay [2], -0.35%; in assay [3] it was -2.05%.
For `Cc1cccc2nc(-c3ccc(-c4ccc(CNCc5ccc(CN)cc5)cc4)s3)[nH]c12`, in that order: 5.43%, 8.51% and 0.48%.
On to `CCCc1cc(NC2CCN(C)CC2)nc(Nc2ccc(F)cc2)n1`, for which the values for the inhibition in assay [1], in assay [2] and in assay [3] were 10%, 6.83% and 5.22%, respectively.
